Inconclusive results are not listed. Values without a mark were called inactive. The source made the active and inactive calls. The call rests on the fitted dose curve; in most records, active means well fitted cell-killing curve with a large enough effect in the repeat runs; inconclusive means weak or mixed curves, or effect the other way; inactive means no such curve, though single readings can be large or run the other way.
Assay: qHTS assay to identify small molecule antagonists of the thyroid receptor (TR) signaling pathway - cell viability counter screen (AID 743064); further: nearly all actives have a fitted effect of over 50% in size
Settings: GH3.TRE-Luc viability, CellTiter-Fluor, 24 h; series mostly up to 70.3 µM; activity change, negative = cytotoxic: at the top concentration
Excerpt: National Center for Advancing Translational Sciences [NCATS]
NIH Chemical Genomics Center [NCGC]
U.S. Environmental Protection Agency [EPA]
National Institutes of Environmental Health Sciences [NIEHS]
National Toxicology Program [NTP]
U.S. Food and Drug Administration [FDA]
Thyroid receptor (TR), a nuclear hormone receptor, plays an important role in development, proliferation, differentiation, metabolism, brain function, and cardiovascular system. […] To profile the Tox21 10K compound library in TR signaling, a cell-based GH3-TRE-Luc assay (GH3.TRE-Luc cell line, developed by the laboratory of Dr. Albertinka J. Murk, Wageningen University) was used to measure the inhibition of TR. GH3 (rat pituitary tumor) cells stably expressing a TR activity sensor consisting of two TR response elements and a luciferase reporter gene. The cytotoxicity of the Tox21 compound library against the GH3.TRE-Luc cell line was tested in parallel by measuring the cell viability using CellTiter-Fluor assay (Promega, Madison, WI) in the same wells.
Tox21 Assay Protocol Summary:
GH3.TRE-Luc cells were dispensed at 1500 cells/4 uL/well into 1536-well white solid bottom plates using a Multidrop Combi dispenser (Thermo Fisher Scientific Inc., Waltham, MA). After the assay plates were incubated at 37 C for 4 hours, 23 nL of library compound or DMSO controls was transferred to the assay plates by a pintool station (Kalypsys, San Diego, CA), followed by addition of 1 ul of T3 (1 nM, final concentration in the wells) to stimulate TR transactivation. The assay plates were incubated at 37 C for 23.5 h, and then 1 uL of CellTiter-Fluor reagent (Promega, Madision, WI) of measuring cytotoxicity was added to each well using a Bioraptr Flying Reagent Dispenser (FRD) workstation (Beckman Coulter, Indianapolis, IN, USA). The plates were incubated at 37C and 5% CO2 for additional 30 min, and fluorescence intensity was measured by a ViewLux plate reader (PerkinElmer, Shelton, CT).
On the % scale 0 is the no-effect control and ±100 the full control effect; potency means the concentration at half of the fitted maximal effect.

Compound | activity change, negative = cytotoxic | Potency
Cc1ccc(C(=O)c2ccccc2)cc1 | 6.61% | –
CCO[Si](OCC)(OCC)c1ccccc1 | -0.24% | –
CCOC(=O)c1cnc2c(cnn2CC)c1NN=C(C)C | 17.9% | –
CN1C(C)(C)CC(O)CC1(C)C | 3.78% | –
COc1ccc2cc1Oc1cc3c(cc1OC)CC[N+](C)(C)[C@H]3Cc1ccc(cc1)Oc1c(OC)c(OC)cc3c1[C@@H](C2)[N+](C)(C)CC3 | 21% | –
Cc1ccccc1N=C(N)N=C(N)N | -16.1% | –
NCCCC(N)(C(=O)O)C(F)F (stereo not given) | 21.5% | –
C=CCCC(=O)O | 19.1% | –
NC(=O)N1c2ccccc2CC(=O)c2ccccc21 | – | 13.3 µM (active)
CCN[C@@H]1C[C@H](N)[C@@H](OC2OC(CN)=CCC2N)[C@H](O)[C@H]1O[C@H]1OC[C@](C)(O)[C@H](NC)[C@H]1O (stereo not given in full) | -4.59% | –
c1ccc(CCc2ccccc2)cc1 | 13.5% | –
CN1[C@@H]2CC[C@H]1CC(OC(=O)C(O)c1ccccc1)C2 (stereo not given in full) | – | inactive
C=CC(=O)OCCCl | -13.4% [at 95 µM] | –
CCCCOC(=O)CCC(C)=O | -2.45% | –
CC[N+](C)(CC)CCOC(=O)C1c2ccccc2Oc2ccccc21 | 19.8% | –
CC(=O)C1CCCCC1=O (stereo not given) | -1.08% | –
Cc1nc2ccc(CN(C)c3ccc(C(=O)N[C@@H](CCC(=O)O)C(=O)O)s3)cc2c(=O)[nH]1 | – | inactive
c1ccc2sc(SN3CCOCC3)nc2c1 | 7.18% | –
CN(C)CCN(C)CCN(C)C | 13.2% | –
CCCCCCCCCCCCCCCCCCO | 28.4% | –

Compound | activity change, negative = cytotoxic | Potency
CCCCOCCOC(=O)COc1cc(Cl)c(Cl)cc1Cl | 7.23% | –
O=C(O)Cc1csc(-c2ccc(Cl)cc2)n1 | -2.37% | –
Clc1cc(Cl)c(Cl)nc1Cl | -4.28% | –
Nc1ccn([C@@H]2O[C@H](CO)[C@@H](O)C2(F)F)c(=O)n1 | – | 0.168 µM (active)
O=S(=O)(O)c1cccc2c(S(=O)(=O)O)cccc12 | 21.9% | –
CC(C)=CCC/C(C)=C/C#N | 7.48% [at 95 µM] | –
N[C@@H](CCC(=O)O)C(=O)O | 16.7% | –
COc1cc(C)nc(-n2nc(C)cc2OC)n1 | 13.8% [at 32.5 µM] | –
CCOCC(C)O (stereo not given) | 9.1% | –
CC(=O)N1C[C@H](O)C[C@H]1C(=O)O | 2.21% | –
CC12CCC(C(=O)C1=O)C2(C)C (stereo not given) | 11.4% [at 95 µM] | –
CC(C)(N)C#N | 15.4% [at 95 µM] | –
CC(N)C12CC3CC(CC(C3)C1)C2 (stereo not given) | -22.9% | –
Cc1c(N)c(=O)n(-c2ccccc2)n1C | 19.3% [at 32.5 µM] | –
C=CCCCCCCCCC(=O)OCC | 5.28% | –
CNC(=O)Nc1ccc(Cl)c(Cl)c1 | -10.4% | –
[Ca+2] | 5.5% | –
CCCCOCCOC(=O)CCCCCCCCC(=O)OCCOCCCC | 12.4% | –
CC(C)CC(C)(N)C#N (stereo not given) | 1.86% [at 95 µM] | –
C=CC(C)(CCC=C(C)C)OC(=O)CC (stereo not given) | 4.47% | –

From PubChem BioAssay (Tox21)
